Hits are enriched below; roughly 2.4% of the tested compounds scored in any of these assays.
Cruzain Triton = qHTS Assay for Promiscuous and Specific Inhibitors of Cruzain (with detergent); 200,000 compounds, 0.43% hits; purified cruzain, Z-FR-AMC fluorescence, 0.01% Triton; AID 1478, 2009; Potency, µM, actives largely listed as inhibitors; also: nearly all actives have a fitted effect of over 40% in size
Target sequence (P25779 123-467 limits assumed): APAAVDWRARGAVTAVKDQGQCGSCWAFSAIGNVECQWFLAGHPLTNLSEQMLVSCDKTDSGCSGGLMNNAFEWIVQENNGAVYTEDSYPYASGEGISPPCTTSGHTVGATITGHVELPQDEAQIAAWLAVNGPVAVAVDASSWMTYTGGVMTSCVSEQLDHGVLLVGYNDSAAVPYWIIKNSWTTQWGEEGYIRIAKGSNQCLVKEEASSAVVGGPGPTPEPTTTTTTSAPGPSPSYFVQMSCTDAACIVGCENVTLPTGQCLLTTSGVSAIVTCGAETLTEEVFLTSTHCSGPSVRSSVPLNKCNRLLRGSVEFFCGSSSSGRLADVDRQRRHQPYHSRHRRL
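Compounds were screened in titration against cruzain (1.5 nM) with 0.01% Triton X-100 to counter colloidal aggregation. Activity was the AMC fluorescence increase over 60 s after adding 2 uM Z-FR-AMC at pH 5.5.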
Cruzain inh noDet = qHTS Assay for Promiscuous and Specific Inhibitors of Cruzain (without detergent); purified cruzain, Z-FR-AMC fluorescence, no detergent; AID 1476, 2009; Potency, µM, actives largely listed as inhibitors; 200,000 compounds, 2.3% hits; also: nearly all actives have a fitted effect of over 40% in size
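Detergent-free condition (0.00005% Triton X-100) in acetate buffer pH 5.5 with DTT. 1.5 nM enzyme and compound were pre-mixed 15 min, then 2 uM Z-FR-AMC substrate added; reaction progress from fluorescence change between first and third reads (60 s).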
Hits are given with their value; i = inactive; ? = inconclusive. Calls follow the shape of the dose curve; as a rule, active = well fitted curve in the direction sought with a large enough effect; inconclusive = small, poorly fitted or top-dose-only effect, or another doubt; inactive = no such curve, though single readings can be large; an effect the other way counts as inactive or inconclusive.

SMILES	Cruzain Triton	Cruzain inh noDet
Cc1ccc(-n2c(C)cc(/C=N/NC(=O)Cn3c4ccccc4c(=O)c4ccccc43)c2C)cc1	i	?
O=C(CSc1nnc(-c2ccc(F)cc2)o1)N1CCCc2ccccc21	i	i
COc1ccc2c(c1)cc1c(=O)n(CC(=O)NCc3ccco3)nc(C)n12	i	i
Brc1cc2c(cc1C1Nc3ccccc3C3C=CCC31)OCO2 (stereo not given)	i	?
CCSC1=NC2(CCN(C(=O)NC3CCCCC3)CC2)N=C1c1ccc(Cl)cc1	i	i
Cc1cccc(NC(=O)CSc2nc3ccc(NC(=O)CSc4nnnn4-c4ccccc4)cc3s2)c1C	i	?
CC(=O)OCCCNc1cc(SCc2ccco2)c2nonc2c1[N+](=O)[O-]	i	i
Cc1ccc(NS(=O)(=O)c2ccc3c(c2)C(=O)c2ccccc2C3=O)c(C)c1	i	i
CCOc1ccc2nc(NC(=O)c3nc(SCc4ccccc4F)ncc3Cl)sc2c1	i	i
CCc1ccccc1NC(=O)c1ccc2c(c1)N(Cc1cccc(Cl)c1)C(=O)c1ccccc1S2(=O)=O	i	15.8µM
CC(C)(C)c1ccc(C(=O)NC(Cc2c[nH]c3ccccc23)C(=O)OCC(=O)c2ccc(Cl)cc2)cc1 (stereo not given)	i	25.1µM
CC1CCC(NC(=O)CCc2cn(Cc3ccc(F)cc3)c3ccccc23)CC1 (stereo not given)	i	i
COc1cc(/C=C/c2nc(C#N)c(NCCc3ccccc3)o2)cc(OC)c1OC	i	?
O=C(NCc1ccco1)c1ccc2c(c1)N(Cc1c(F)cccc1Cl)C(=O)c1ccccc1S2	i	?
Cc1ccccc1CNC(=O)C(=O)NCC(c1ccco1)S(=O)(=O)c1ccc(F)cc1 (stereo not given)	i	i
CN(C)c1ccc(/C=C/C(=O)c2cccc(Br)c2)cc1	i	i
C=CCCCC	i	i
O=C(CCn1c(=O)oc2ccccc21)Nc1nc2ccccc2s1	i	i
CCOC(=O)c1c(NC(=O)CS(=O)(=O)c2ccc(C)cc2)sc2c1CCCCC2	i	4µM
O=S(=O)(Nc1nc2ccccc2nc1NCc1ccco1)c1ccc(Cl)cc1	i	20µM
CCOc1ccc(C(=O)NC2CC(=O)N(c3ccc(C)cc3)C2)cc1OCC (stereo not given)	i	i
CCCn1c2ccccc2c2cnn(CC(=O)NCc3ccc(OC)cc3)c(=O)c21	i	i
CN(C)S(=O)(=O)c1ccc(C(=O)NCCSc2c(-c3ccc(Br)cc3)[nH]c3ccccc23)cc1	i	25.1µM
O=C(CSc1nnc(SCc2cccc3ccccc23)s1)N=Nc1c(O)[nH]c2ccccc12	i	7.9µM
CCCCC/C=C\C/C=C\C=C\[C@@H](O)C/C=C\CCCC(=O)O	i	i
SMILES	Cruzain Triton	Cruzain inh noDet
CCCOc1ccc(C2=NC(c3ccc(F)cc3)=Nc3ccc(OC)cc3N2)cc1	i	10µM
CC(NC(=O)C12CC3CC(CC(C3)C1)C2)C(=O)N/N=C/C1=C(N2CCOCC2)C(=C\c2cccc([N+](=O)[O-])c2)/CC1 (stereo not given)	i	i
N=c1oc2cc(O)ccc2cc1C(=O)Nc1nc2ccccc2s1	13µM	20µM
O=C(Cc1cccs1)NC1CC(=O)N(c2ccccc2)C1 (stereo not given)	i	i
CCN(CC)CCn1c2ccc(F)cc2c2nc(C)sc21	i	i
COc1ccccc1NC(=O)CSc1ncc2c(n1)-c1cc(Cl)ccc1N(Cc1ccccc1)S2(=O)=O	i	6.3µM
Cc1ccc(CNC(=O)c2ccc(Nc3nc4ccccc4n4nnnc34)cc2)cc1	i	i
N#C/C(C(=O)NCCc1ccccc1)=C1/N=C(NC(=O)c2cccs2)c2ccccc21	i	4µM
COc1ccc(NS(=O)(=O)c2cc(NC(=O)/C=C/c3cccs3)ccc2N2CCOCC2)cc1	i	?
Cc1cc(NC(=O)CSc2nc(-c3cccc(F)c3)nc3c2c(=O)n(C)c(=O)n3C)no1	i	i
Cc1nn(-c2ccccc2)c(C)c1/C=N/NC(=O)CSc1nc2ccccc2c(=O)n1-c1ccc(Br)cc1	i	16µM
CCCCNC(=O)NS(=O)(=O)c1ccc(C)cc1	i	i
CCCc1[nH]nc2c1C(c1cccc(OC(=O)c3ccco3)c1)C(C#N)=C(N)O2 (stereo not given)	?	20µM
Cc1ccc(NC(=O)CC2Nc3ccccc3NC2=O)cc1Cl (stereo not given)	?	25µM
Cc1ccc2nc(/C(C#N)=C/c3cccc(Br)c3)[nH]c2c1	i	20µM
Cc1ccc(C(=O)N/C(=C/c2cccc([N+](=O)[O-])c2)C(=O)NC(C)C)cc1	i	i
CCc1ccc(NC(=O)N2CCN(c3nnc(C)c4c(C)n(-c5ccc(Cl)cc5)nc34)CC2)cc1	i	i
CCOc1ccc(-c2cc(C(=O)NCc3ccccc3Cl)c3ccccc3n2)cc1	i	i
COc1cccc2c(C)cc3nnc(SCC(=O)Nc4ccc(C)cc4)n3c12	i	i
COc1cccc(-c2nn(-c3ccccc3)cc2C(=O)O)c1	i	i
Cc1cccc(C)c1N=C1NN=C(c2ccccc2F)CS1	i	?
O=C1OCCN1C(=O)[C@H]1[C@H](c2ccc(F)cc2)C(c2ccc(F)cc2)=NN1c1ccc(Br)cc1	i	25µM
O=C(/C=C/c1cccc([N+](=O)[O-])c1)Nc1ccc(NC(=O)c2cccs2)cc1	i	20µM
CCOC(=O)c1cc(-c2ccc(F)cc2)n(CCC(=O)Nc2nc3ccc(OC)cc3s2)c1C	i	i
COc1ccc(Br)c(/C=N/NC(=O)COc2ccc(-c3ccccc3)cc2)c1	i	20µM
SMILES	Cruzain Triton	Cruzain inh noDet
COc1ccc(NC(=O)C2(c3ccc(NC(=O)c4ccc(C)cc4)cc3)CCCC2)cc1	i	6.3µM
CCc1ccc(N2C(=O)C(Cl)=C(N3CCOCC3)C2=O)cc1	i	i
Cc1ccc2nc(-c3ccc(S(=O)(=O)N4CCOCC4)cc3)cn2c1	i	i
CC(C)(C)NCC(O)c1ccccc1Cl (stereo not given)	i	i
CCOC(=O)c1sc(Nc2nc3cc4c(cc3s2)OCO4)cc1C	i	25µM
Cc1ccc(Cn2c(CNC(=O)Cc3cccc([N+](=O)[O-])c3)nc3cccnc32)cc1	i	i
COc1cccc(/C=C/C(=C2/C(=O)N(c3ccccc3)N=C2C)c2ccccc2)c1OC	i	i
COc1ccc(-c2nn(C)c3sc(C(=O)Nc4cc(OC)c(OC)c(OC)c4)cc23)cc1OC	i	?
Cc1nn(-c2ccccc2)c2sc(C(=O)Nc3ccc(Br)cc3)cc12	i	i
O=S1(=O)N[C@H]2CC[C@@H]3NS(=O)(=O)N[C@H]4CC[C@H](N1)N4S(=O)(=O)N23	i	i
CC(Sc1nccn1C)C(=O)Nc1ccccc1C#N (stereo not given)	i	i
CC(C)(Oc1ccc(Cl)cc1)C(=O)Nc1nnc2n1CCS2	i	i
Cc1nc(-c2cccc(NC(=O)Nc3ccc([N+](=O)[O-])cc3)c2)no1	i	i
COc1ccc(N2CCN(CCCNC(=O)c3cnn(-c4ccc(F)cc4)c3-n3cccc3)CC2)cc1	i	i
O=c1c2ccccc2nnn1CSc1nnc(-c2cccs2)n1Cc1ccccc1	i	i
Cc1ccn2cc(-c3ccc(S(=O)(=O)N4CCOCC4)cc3)nc2c1	28µM	?
Cc1cc(C)c(-c2csc(Cc3nc(-c4cc5ccccc5oc4=O)cs3)n2)cc1C	i	10µM
O=C(N/N=C\c1cn(-c2ccccc2)nc1-c1ccccc1)c1ccc2c(c1)OCO2	i	20µM
CCOc1ccccc1NC(=O)CC1Nc2ccccc2NC1=O (stereo not given)	i	?
